# Compound activity: PubChem, National Center for Advancing Translational Sciences (NCATS)
# BAZ2B inh: BAZ2B (human) inhibition; Q9UIF8; AlphaScreen BAZ2B-H3K14Ac peptide displacement; Potency, µM (highest dose often 114 µM), for inactives: top-dose activity change, negative = inhibition, most hits filed as inhibitors; 360,000 compounds, 4.4% hits; note: % is set by controls: 0 for no effect and ±100 for the full control effect; nearly all actives have a fitted effect of over 60% in size
#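 Multi-concentration screen (max 110 uM) measuring displacement of acetylated histone H3 peptide from BAZ2B by AlphaScreen, using 50 nM protein, 50 nM peptide and 10 ug/mL streptavidin donor plus Ni-chelate acceptor beads.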
# JMJD2A Tudor inh: JMJD2A Tudor domain (human) inhibition. O75164. AlphaScreen JMJD2A-Tudor / H3K4me3 peptide binding. Potency, µM (doses to about 114 µM), for inactives: at the highest dose activity change, negative = inhibition, actives largely listed as inhibitors. 390,000 compounds, 4.4% hits; note: % is set by controls: 0 for no effect and ±100 for the full control effect; nearly all actives have a fitted effect of over 50% in size
# Sfp inh: blocks B. subtilis Sfp PPTase activity; Q9F4F7; Biochemical Sfp PPTase activity, qHTS; Potency, µM, for the others: largest response in the series, negative = inhibition, hits mostly inhibitors; 310,000 compounds, 3.5% hits; AID 1490;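 note: the enzyme is Sfp with the accession as filed and its product quenches rhodamine fluorescence; 0% = enzyme reaction without inhibitor and -100% = no enzyme wells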
#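 Compounds were incubated with enzyme (final 15 nM) for 15 min at room temperature before substrate addition started the reaction. Fluorescence at 525 nm excitation, 598 nm emission was recorded immediately and after 30 minutes.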
# G9a inh: inhibitors of human histone lysine methyltransferase G9a | G9a H3K9 monomethylation, AlphaScreen, 2 h | Potency, µM (doses to about 102 µM), inactives show at the highest dose activity, negative = inhibition, most hits filed as inhibitors | 350,000 compounds, 8.8% hits; note: % is set by controls: 0 for no effect and ±100 for the full control effect; nearly all actives have a fitted effect of over 75% in size
#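 Compounds were preincubated with 20 nM G9a for 15 min, after which biotinylated H3K9 peptide (500 nM) and SAM (20 uM) started a 2 h room-temperature reaction. Monomethylated product was quantified by antibody-based AlphaScreen chemiluminescence.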
# HP1b chromo inh: blocks HP1-beta chromodomain binding to methylated histone tails; Potency, µM (titrated, usually from 114 µM), for the others: at the highest dose activity change, negative = inhibition, usual class: inhibitors; 390,000 compounds, 0.56% hits; AlphaScreen HP1-beta / biotin-H3K9me3 peptide binding; P83916; note: nearly all actives have a fitted effect of over 70% in size
#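 HP1-beta protein (50 nM final) preincubated 30 min at room temperature with biotinylated H3(1-18)K9me3 peptide (50 nM) in PBS pH 7.4, 0.01% Tween-20, then compound added for 30 min. AlphaScreen streptavidin donor/nickel chelate acceptor beads (10 ug/mL final), 30 min dark, luminescence read.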
# L3MBTL1 block: blocks human L3MBTL1 | Q9Y468 | AlphaScreen L3MBTL1–H3K9me1 peptide binding | Potency, µM (highest dose often 57.1 µM), for the others: top-dose activity, negative = inhibition, actives largely listed as inhibitors | 230,000 compounds, 0.66% hits | AID 485360; note: % is set by controls: 0 for no effect and ±100 for the full control effect; nearly all actives have a fitted effect of over 60% in size
#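 AlphaScreen assay: L3MBTL1 (50 nM final) was preincubated 30 min at room temperature with biotinylated H3(1-15)K9me1 peptide (75 nM final), then 30 min with library compounds; streptavidin donor and nickel chelate acceptor beads (10 ug/mL final) added, 30 min dark.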
# * hit, by the source's call; ? = inconclusive; / = not tested or not shown; [ ] = another dose, or the depositor's remark. Most compounds without a hit are left out; they make up all but 12% or so of the library. Calls come from the whole dose curve; as a rule, active = well fitted curve in the direction sought with a large enough effect; inconclusive = small, poorly fitted or top-dose-only effect, or another doubt; inactive = no such curve, though single readings can be large; an effect the other way counts as inactive or inconclusive. Potency is the fitted concentration of half-maximal effect.
SMILES,BAZ2B inh,JMJD2A Tudor inh,Sfp inh,G9a inh,HP1b chromo inh,L3MBTL1 block
O=C(CSc1nc2ccc(Cl)cc2[nH]1)NCCc1ccccc1,1%,-3%,26%,79µM*,16%,-3%
Cc1cc(Cn2nc(C(=O)NCc3cccc(Br)c3)cc2-c2ccccc2)on1,3%,-3%,/,-7%[2.33 µM],29%,2%
COc1ccc(-c2nc(NC(=O)c3[nH]c(C)c(C(C)=O)c3C)sc2C)cc1,?,?,-9%,50µM*,-14%,/
CC(C)C[C@@H](CO)NS(=O)(=O)c1c(F)cccc1F,/,-18%,/,/,50%,/
Clc1ccc(OCCCCN2CCc3ccccc3C2)cc1,6%,18%,-1%,/,100%,43%
CC(=O)Nc1cccc(-c2csc(NCc3ccccc3)n2)c1,20µM*,13µM*,40µM*,11µM*,?,-13%
CCCCCCCCCc1nc2sc3c(c2c(=O)n1NC(=O)c1ccccc1[N+](=O)[O-])CC(C)(C)OC3,-36%,?,-1%,71µM*,-1%,-13%
CCOc1ccccc1NS(=O)(=O)c1cnc(N)nc1,3%,-14%,/,10%[59 µM],23%[57 µM],/
O[C@@](CCN1CCCCC1)(c1ccccc1)C1CCCCC1,/,/,1%,23%[21.5 µM],/,/
CCCCC[C@]12Cc3ccccc3C(O1)C1=C(CC(C)(C)CC1=O)O2,7%[22.9 µM],/,8%,/,/,/
c1ccc(CNc2ccc(N3CCOCC3)cc2)cc1,/,45µM*,/,/,?,?
S=c1[nH]nc(-c2ccncc2)n1/N=C/C=C/c1ccco1,50µM*,8.9µM*,45µM*,-138%,-15%,18µM*
CCOC(=O)c1c(NC(C)=O)sc2c1CCN(Cc1ccccc1)C2,-3%,-25%,1%,/,23%,0%
CCCC1=Nc2cc(C(=O)N3CCCC3)ccc2Sc2ccc(C)cc21,?,18µM*,-13%,-6%,-12%,/
O=C(CSc1ccc(-c2ccco2)nn1)NC1CCCCC1,50µM*,?,25µM*,45µM*,0%,/
O=[N+]([O-])c1ccccc1CN1CCN(Cc2ccccn2)CC1,50µM*,0.79µM*,50µM*,4µM*,-10%,/
Cc1cccc(NC(=O)Cn2c(=O)n(Cc3ccc4c(c3)OCO4)c(=O)c3ccccc32)c1,3%,-8%,/,-1%[59 µM],16%,/
Cc1ccsc1/C=N/n1c(C2CCCCC2)n[nH]c1=S,6%,?,-28%,1.4µM*,-12%,1%
CCCCN(CCCC)CCCNC(=O)C12CN(Cc3ccccc3)CC1C(c1cccc([N+](=O)[O-])c1)=NO2 (stereo not given),10%,-36%,-11%,?,6%,-4%
CC1=C(SCc2ccccc2)C(=O)c2ccccc2C1=O,/,14µM*,/,/,?,/
Cc1ccc(C(=O)Nc2nnc(-c3ccco3)o2)cc1C,?,-5%,7%,6%,37%,11%
CCOc1ccc2nc3cc(N=Nc4ccc(N)nc4N)ccc3c(N)c2c1,/,56µM*,/,/,?,/
O=C(c1ccc(NC2=NC3CS(=O)(=O)CC3S2)cc1)N1CCN(c2ccc([N+](=O)[O-])cc2)CC1 (stereo not given),-4%,-20%,16%,/,55%,/
CCOC(=O)c1cc(S(=O)(=O)N2CCN(c3ccc(C(C)=O)cc3)CC2)[nH]n1,?,-9%,/,13µM*,21%[57 µM],/
O=S(=O)(NN1CCOCC1)c1ccc(Cl)s1,-2%,-10%,-15%,1.3µM*,29%,-1%
SMILES,BAZ2B inh,JMJD2A Tudor inh,Sfp inh,G9a inh,HP1b chromo inh,L3MBTL1 block
CC(NC(=O)C1=CC=CN2CCS(=O)(=O)N=C12)c1ccc(Cl)cc1Cl (stereo not given),12%,-9%,/,-11%[2.33 µM],26%,?
COc1cccc(OCCn2ccnc2)c1,7%,-13%,2%,?,24%,12%
Cc1cc(NC(=O)N2CCC(CN3CCCCCC3)CC2)ccc1Br,-7%,-12%,/,-33%[59 µM],24%,/
COCCn1c(=O)c(-c2cccc(C#N)c2)nc2cnc(OCc3ccccc3)nc21,/,/,-12%,3%[0.501 µM],/,/
COc1ccc(CCC(=O)NNC(=O)Nc2cccc(Cl)c2)cc1,-17%,-8%,12%,8%,53%,/
Cn1c2ccccc2c(=O)c2ccc(NCc3ccc4c(c3)OCO4)cc21,/,-27%,/,/,18%,/
O=C(CCN1C(=O)/C(=C/c2ccccc2Cl)SC1=S)NNC(=O)c1ccccc1O,-15%,-22%,50µM*,-7%,11%,/
O=C(CSc1n[nH]c(-c2ccco2)n1)Nc1ccc(Br)cc1,-33%,45µM*,21%,-2%,-22%[57 µM],/
C=CCOC(=O)C1=C(C)OC(N)=C(C#N)C1c1ccccc1F (stereo not given),-2%,-12%,9%,-1%,42%,/
CCOC(=O)C1=C(C)N=c2s/c(=C\c3ccc(OCC(=O)O)c(OC)c3)c(=O)n2C1c1ccc(OC)cc1 (stereo not given),79µM*,79µM*,-2%,56µM*,8%,/
CCc1ccc(OCCOCC(O)CNC2CCCC2)cc1 (stereo not given),1%,-1%,5%,7%,17%,7%
COc1ccc(CNC(=O)C2CCN(c3nnc(-n4cccc4CNc4ccc(C)cc4)s3)CC2)c(OC)c1,-22%,-27%,/,1.4µM*,1%,/
C#CCOCCOCCOCCNc1nc(N2CCOCC2)nc(N2CCN(C(=O)[C@H](CCC(=O)O)n3cc(C(N)Cc4ccc(O)cc4)nn3)CC2)n1 (stereo not given in full),-30%,89µM*,?,3%[12.7 µM],19%,-4%
CCN1CCN(c2ccc(S(=O)(=O)N3CCCCC3)cc2NC(=O)c2ccc(F)cc2)CC1,-6%,?,14%,10µM*,19%,-5%
Cc1cc(C)c2c(ccc3ccccc32)n1,/,-3%,/,/,36%,/
CC(C)(C)c1cc(C(=O)O)n[nH]1,?,50µM*,-23%,13µM*,-5%,/
Cc1ccc(C(=O)NC(=S)Nc2cccnc2Cl)cc1,1%,0%,56µM*,?,-1%,/
COC(=O)C/C=C\[C@@H](C)[C@@H](/C=N\OCC[C@H]1C=C[C@H](OC(C)=O)[C@@H](COC(C)=O)O1)NS(=O)(=O)c1ccc(C)cc1,/,/,4%,/,/,/
CC(C)N(C(=O)CSc1cn(CC(=O)N2CCCCCC2)c2ccccc12)C(C)C,-12%,2%,/,5%[59 µM],29%,/
